For five compounds, composite z-score and z-score results are on record in PubChem BioAssay.

The source made the active and inactive calls. Unless noted, no rule for the calls is given here.

Assay [1] in a line: compounds binding Alexa647 anti-His antibody – biochemical, small-molecule microarray, 635 nm fluorescence, artefact control for SMM control protein annotation, primary screen (AID 1128).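 Also: score merges feature fluorescence with signal-to-noise for each printed compound spot.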 Particulars: higher = more signal.
For assay [2], the system named is Human papillomavirus type 1a E7 protein (residues 1-88). As to the kind of experiment: HPV1a E7 small-molecule binders, primary screen, biochemical, small-molecule microarray, residues 1-88, 635 nm (AID 1129). As to conditions: small-molecule microarray binding, fluorescence 635 nm; higher = more signal.
In assay [3] the target is Focal adhesion kinase 1 (Homo sapiens) (UniProt Q05397). Kind of assay: PTK2 protein binding on printed compound slides – biochemical, small-molecule microarray, 635/667 nm fluorescence, BSA, DTT, primary screen (AID 1130).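 Also: composite of spot emission at 667 nm and signal to noise over triplicate slides.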 Particulars: 635 nm fluorescence, higher = more signal.
The test system of assay [4] is Fibrinogen (Alexa647-labelled). Kind of assay: Alexa647-fibrinogen binding to printed small molecules – biochemical, small-molecule microarray, 635/667 nm fluorescence, artefact control for SMM control-protein annotation, profiling panel (AID 1131).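 Also: z-score merges 667 nm fluorescence with per-spot signal-to-noise over triplicate slides.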 Particulars: fibrinogen-A647 binding fluorescence, higher = more signal.
Assay [5] concerns the target Follistatin (Homo sapiens) (UniProt P19883). Kind of assay: FST protein binding to printed compounds – biochemical, small-molecule microarray, 635/667 nm fluorescence, primary screen (AID 1132). As to conditions: 635 nm fluorescence, higher = more signal.
For assay [6], the target named is Fibroblast growth factor 2 (Homo sapiens) (UniProt P09038). Kind of assay: basic fibroblast growth factor binding to printed compounds – biochemical, small-molecule microarray, 635/667 nm fluorescence, primary screen (AID 1133). Particulars: FGF2, fluorescence 635/667, higher = more signal.
Assay [7] can be described thus: JC-1 mitochondrial potential readout, lung cancer cells – cell-based, A549, JC-1 fluorescence, basal, 24 h, 100 nL, profiling panel (AID 1138).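 Also: A549 lung adenocarcinoma cells under basal conditions with no added stimulus; test concentration not given here.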 Particulars: higher = more signal.
Another assay concerns Lefty1. As to the kind of experiment: Lefty1 protein binding to printed compounds – biochemical, small-molecule microarray, 635/667 nm fluorescence, primary screen (AID 1139). Particulars: fluorescence 635/667, higher = more signal.
The test system of assay [8] is wheat germ agglutinin (Triticum aestivum), Alexa647-labelled. Kind of assay: Alexa647-WGA lectin binding to printed small molecules – biochemical, small-molecule microarray, 635/667 nm fluorescence, artefact control for SMM control-protein annotation, profiling panel (AID 1140).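 Also: score merges 667 nm feature emission with signal to noise over triplicate slides.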 Particulars: WGA-A647 binding, 635 nm fluorescence, higher = more signal.
Assay [9] has as its target Luciferin 4-monooxygenase (Photinus pyralis) (UniProt P08659). As to the kind of experiment: inhibition of purified Photinus pyralis luciferase – biochemical, luminescence, purified enzyme, 2006 set, primary screen (AID 1141).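 Also: cell-free assay with purified firefly luciferase at 100 ng per well in PBS; test concentration not given here.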 Particulars: purified firefly luciferase, SteadyGlo luminescence, 30 min; higher = more signal, called active from +8 up or from −8 down.
Assay [10] relates to Wnt5a (protein binding on small-molecule microarray). Kind of assay: small molecules binding Wnt5a protein – biophysical, small-molecule microarray, 635/667 nm fluorescence, primary screen (AID 1142).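 Also: fluorescence read at 667 nm with signal to noise per printed feature.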 As to conditions: 635 nm fluorescence, higher = more signal.
Assay [11] in a line: ATP-based viability of Huh7 replicon cells – cell-based, CellTiter-Glo luminescence, basal, 48 h, cytotoxicity control for HCV replication inhibitor project, primary screen (AID 1143).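 Also: Huh7 hepatoma cells carrying a hepatitis C replication reporter with no stimulus; test concentration not given here.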 Particulars: higher = more signal, called active from +8 up or from −8 down. For orientation: Replicon systems follow genome replication, usually without infectious particles.
The nature of assay [12]: Pseudomonas biofilm growth suppression – PAO1 strain, BacTiter-Glo luminescence, LB-PBS, primary screen (AID 1144). Particulars: P. aeruginosa PAO1 biofilm, 12 h, higher = more signal.
The nature of assay [13]: basal CRE-LacZ reporter activity in PC12 – cell-based, unstimulated, primary screen (AID 1145). As to conditions: no forskolin, luminescence, 4.5 h, higher = more signal, called active from +8 up or from −8 down.
The nature of assay [14]: forskolin-driven CRE-LacZ activity in PC12 – cell-based, CRE-LacZ reporter, forskolin-stimulated, primary screen (AID 1146).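 Also: PC12 cells with 6xCRE LacZ reporter stimulated by forskolin 10 µM; beta-galactosidase reporter signal reflecting CREB driven transcription.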 As to conditions: luminescence, 4.5 h, higher = more signal, called active from +8 up or from −8 down.
Assay [15] addresses Streptavidin (Streptomyces avidinii) (UniProt P22629). Kind of assay: compounds binding control protein streptavidin – biophysical, small-molecule microarray, 635/667 nm fluorescence, artefact control for SMM compound annotation, primary screen (AID 1147).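 Also: signal reflects streptavidin binding to arrayed compounds as a control protein.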 Particulars: higher = more signal.
Assay [16] can be described thus: probe aInhba binding on compound microarray – biochemical, small-molecule microarray, 635/667 nm fluorescence, primary screen (AID 1148).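 Also: score merges 667nm spot fluorescence with signal-to-noise for antibody binding to printed compounds.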 As to conditions: higher = more signal.
The target in assay [17] is Torsin-1A (Homo sapiens) (UniProt O14656). As to the kind of experiment: TOR1A wild-type binding on microarray – cell lysate, small-molecule microarray, lysate, 635/667 nm, primary screen (AID 1149). Particulars: COS7 hTOR1A-WT lysate, 635 nm fluorescence, higher = more signal.
The target is the same in assay [18]. Kind of assay: torsin A mutant lysate binding on microarrays – cell lysate, small-molecule microarray, COS7 lysate, 635/667 nm fluorescence, primary screen (AID 1150).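 Also: score pools 667 nm emission and signal to noise measuring lysate protein binding.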 As to conditions: COS7 hTOR1A mutant lysate, 635 nm fluorescence, higher = more signal.
For assay [19], the system named is Sonic hedgehog protein (Shh). As to the kind of experiment: Sonic hedgehog microarray binding compounds – biochemical, small-molecule microarray, 635/667 nm fluorescence, primary screen (AID 1151).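 Also: Shh protein binding to compounds spotted on small-molecule microarray slides; score combines spot fluorescence intensity with signal-to-noise across triplicate slides.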 Particulars: 635 nm fluorescence, higher = more signal.

Focal adhesion kinase 1 (Homo sapiens), sequence (Q05397 whole entry, looked up): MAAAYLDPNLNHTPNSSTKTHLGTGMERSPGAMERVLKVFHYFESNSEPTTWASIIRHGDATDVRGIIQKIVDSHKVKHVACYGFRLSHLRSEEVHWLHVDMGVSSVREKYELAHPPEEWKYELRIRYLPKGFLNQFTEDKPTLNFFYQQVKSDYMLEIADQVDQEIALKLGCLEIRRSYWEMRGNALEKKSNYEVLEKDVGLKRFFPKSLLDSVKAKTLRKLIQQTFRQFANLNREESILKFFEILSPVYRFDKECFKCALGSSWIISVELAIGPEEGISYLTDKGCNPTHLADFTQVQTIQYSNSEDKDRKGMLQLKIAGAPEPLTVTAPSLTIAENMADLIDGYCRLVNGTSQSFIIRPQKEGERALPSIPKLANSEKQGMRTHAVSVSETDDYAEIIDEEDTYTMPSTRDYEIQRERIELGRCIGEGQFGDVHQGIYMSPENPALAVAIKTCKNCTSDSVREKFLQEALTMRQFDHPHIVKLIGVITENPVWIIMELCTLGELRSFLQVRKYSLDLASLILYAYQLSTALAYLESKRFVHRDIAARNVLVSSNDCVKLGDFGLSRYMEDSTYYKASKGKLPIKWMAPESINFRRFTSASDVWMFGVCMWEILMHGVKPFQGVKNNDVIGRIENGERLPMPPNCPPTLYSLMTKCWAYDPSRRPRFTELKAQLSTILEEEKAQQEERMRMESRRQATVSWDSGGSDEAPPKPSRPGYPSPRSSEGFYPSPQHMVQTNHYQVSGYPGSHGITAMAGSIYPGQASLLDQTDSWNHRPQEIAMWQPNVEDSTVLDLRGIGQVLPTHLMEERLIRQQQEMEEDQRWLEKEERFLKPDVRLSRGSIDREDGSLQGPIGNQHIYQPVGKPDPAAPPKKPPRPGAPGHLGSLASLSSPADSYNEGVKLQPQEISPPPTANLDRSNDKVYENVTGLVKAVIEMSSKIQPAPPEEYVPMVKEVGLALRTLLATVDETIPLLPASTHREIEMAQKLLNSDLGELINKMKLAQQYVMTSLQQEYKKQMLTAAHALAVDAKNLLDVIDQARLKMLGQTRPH
Torsin-1A (Homo sapiens), sequence (O14656 whole entry, looked up): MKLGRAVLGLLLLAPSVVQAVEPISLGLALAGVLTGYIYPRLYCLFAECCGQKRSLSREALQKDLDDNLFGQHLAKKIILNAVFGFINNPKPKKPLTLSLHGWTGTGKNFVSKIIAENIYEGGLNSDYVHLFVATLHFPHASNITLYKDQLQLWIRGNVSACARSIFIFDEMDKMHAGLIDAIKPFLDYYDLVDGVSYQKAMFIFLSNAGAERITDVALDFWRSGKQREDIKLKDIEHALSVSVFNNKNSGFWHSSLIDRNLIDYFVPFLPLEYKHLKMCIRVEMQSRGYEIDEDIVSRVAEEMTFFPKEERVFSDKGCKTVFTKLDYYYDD
Luciferin 4-monooxygenase (Photinus pyralis), sequence (P08659 whole entry, looked up): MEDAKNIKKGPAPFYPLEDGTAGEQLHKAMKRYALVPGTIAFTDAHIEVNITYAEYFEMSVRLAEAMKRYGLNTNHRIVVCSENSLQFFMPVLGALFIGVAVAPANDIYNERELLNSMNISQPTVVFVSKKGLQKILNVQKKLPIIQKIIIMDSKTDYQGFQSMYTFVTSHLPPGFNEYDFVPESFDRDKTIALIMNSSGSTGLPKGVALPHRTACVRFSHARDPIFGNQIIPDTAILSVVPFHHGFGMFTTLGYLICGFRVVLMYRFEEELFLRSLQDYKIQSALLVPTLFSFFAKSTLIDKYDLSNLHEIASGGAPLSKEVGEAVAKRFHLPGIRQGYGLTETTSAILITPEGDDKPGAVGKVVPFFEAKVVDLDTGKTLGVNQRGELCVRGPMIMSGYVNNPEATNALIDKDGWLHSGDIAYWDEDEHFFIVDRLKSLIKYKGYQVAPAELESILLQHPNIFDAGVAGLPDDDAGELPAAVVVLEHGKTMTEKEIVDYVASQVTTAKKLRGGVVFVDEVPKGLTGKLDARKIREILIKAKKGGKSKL
Fibroblast growth factor 2 (Homo sapiens), sequence (P09038 whole entry, looked up): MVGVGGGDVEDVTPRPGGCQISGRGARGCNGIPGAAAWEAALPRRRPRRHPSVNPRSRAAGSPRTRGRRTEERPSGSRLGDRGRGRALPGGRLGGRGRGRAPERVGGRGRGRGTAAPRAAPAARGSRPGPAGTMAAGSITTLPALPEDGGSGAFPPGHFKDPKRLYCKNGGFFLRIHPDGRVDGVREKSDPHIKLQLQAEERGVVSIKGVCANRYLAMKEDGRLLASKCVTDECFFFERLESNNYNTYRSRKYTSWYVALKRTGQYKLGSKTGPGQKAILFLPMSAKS
Streptavidin (Streptomyces avidinii), sequence (P22629 whole entry, looked up): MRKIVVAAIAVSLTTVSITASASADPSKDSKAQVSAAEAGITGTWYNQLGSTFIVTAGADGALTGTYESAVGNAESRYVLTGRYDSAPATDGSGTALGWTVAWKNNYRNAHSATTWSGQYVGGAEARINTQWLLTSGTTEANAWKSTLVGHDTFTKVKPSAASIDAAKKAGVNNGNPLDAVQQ
Follistatin (Homo sapiens), sequence (P19883 whole entry, looked up): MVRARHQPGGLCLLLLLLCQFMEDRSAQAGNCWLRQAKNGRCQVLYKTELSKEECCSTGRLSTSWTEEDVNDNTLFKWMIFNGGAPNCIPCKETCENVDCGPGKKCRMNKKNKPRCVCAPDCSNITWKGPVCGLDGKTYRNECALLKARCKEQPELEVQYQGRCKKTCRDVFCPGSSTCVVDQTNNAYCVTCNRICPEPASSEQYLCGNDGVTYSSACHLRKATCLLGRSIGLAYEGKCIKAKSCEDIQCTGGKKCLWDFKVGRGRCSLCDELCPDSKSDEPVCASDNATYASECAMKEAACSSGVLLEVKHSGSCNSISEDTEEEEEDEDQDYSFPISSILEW

As to `O=C1[C@@]23C=C(Br)[C@H](C[C@@H]2COC3)[C@@]12CO2`, the composite z-score came to 0.192 in [1]; 0.247 in assay [2]; 0.0493 in [3]; 0.161 in [4]; 0.397 in assay [5]; 0.423 in assay [6]. The composite z-score with Lefty1 is 0.414; in assay [8] it was 0.0439; in assay [10], 0.731; in assay [15], -0.129; in assay [16], -0.0986; in the assay with Torsin-1A (Homo sapiens) [17] it was 0.283. The composite z-score turned out to be 0.276 with Torsin-1A (Homo sapiens) [18] and 0.497 in [19]. The z-score was -0.0605 in assay [7]; 0.44 (inactive) in assay [9]; 0.762 (inactive) in [11]; 0.461 (inactive) in assay [12]; -0.329 (inactive) in assay [13]; 2.56 (inactive) in assay [14].

With `O=C1C2C=CC(C(O)c3cc(C(F)(F)F)cc(C(F)(F)F)c3)N(Nc3ccccc3F)C2C(=O)N1c1ccccc1` (stereo not given), the composite z-score is -0.102 in [1]; 1.21 in assay [2]; 0.76 in [3]; 0.847 in assay [4]; 0.21 in [5]; -0.215 in [6]. The composite z-score with Lefty1 was -0.173; in assay [8] it was 0.416; in [10], 0.17; in assay [15], 0.714; in assay [16], 0.385; with Torsin-1A (Homo sapiens) [17], -0.0067. The figures for the composite z-score (with Torsin-1A (Homo sapiens) [18]; in assay [19]) were 0.379 and -0.685, respectively. Also, the z-score in assay [7] was -1.58; in [9], 0.668 (inactive); in assay [11], -3.68 (inactive); in [12], -0.476 (inactive); in [13], 0.626 (inactive); in [14], -0.0442 (inactive).

With `C=C(COC)C(=O)CC[C@H](OC(=O)c1cccnc1)c1ccc(CO)o1`, the composite z-score is 0.784 in assay [1]; 0.113 in assay [2]; -0.163 in assay [3]; 0.978 in assay [4]; 1.34 in [5]; 1.26 in [6]. For the same compound, the composite z-score is 1.15 in the assay on Lefty1; 0.264 in assay [8]; 0.196 in assay [10]; -0.184 in assay [15]; 0.13 in assay [16]; 2.19 with Torsin-1A (Homo sapiens) [17]. The composite z-score was -0.0291 in the assay with Torsin-1A (Homo sapiens) [18] and 1.41 in assay [19]. Further, the z-score in assay [7] was -0.595; in assay [9], -0.721 (inactive); in [11] it was -0.319 (inactive); in assay [12], 0.312 (inactive); in [13], 0.522 (inactive); in [14] it was 0.756 (inactive).

Turning to `O=c1cccc(-c2ccco2)o1`, the composite z-score in assay [1] worked out at 0.645; in assay [2] it was 0.471; in assay [3], 0.082; in assay [4] it was 0.476; in [5], 1.3; in [6], 0.879. The composite z-score with Lefty1 is 1.02; in assay [8], 0.138; in assay [10], 0.302; in assay [15] it was 0.721; in [16], 0.0091; in the assay with Torsin-1A (Homo sapiens) [17], 0.444. For the same compound, the composite z-score amounted to 0.066 with Torsin-1A (Homo sapiens) [18] and 2.07 in assay [19]. Besides, the z-score in assay [7] was -0.262; in assay [9], 0.405 (inactive); in [11], -0.768 (inactive); in assay [12], 0.329 (inactive); in assay [13] it was -0.518 (inactive); in assay [14], 0.57 (inactive).

For `C=CC1c2cc(O)c(OC)cc2CCN1Cc1ccc([N+](=O)[O-])o1` (stereo not given), the composite z-score in assay [1] is 3; in assay [2], -0.354; in assay [3] it was -0.426; in assay [4] it was 0.66; in assay [5] it was 0.138; in assay [6], -0.0471. Besides, the composite z-score in the assay on Lefty1 is -0.807; in assay [8] it was 1.39; in [10], 0.17; in assay [15], 0.39; in [16], 0.027; with Torsin-1A (Homo sapiens) [17] it was -0.17. In addition, the values for the composite z-score (in the assay with Torsin-1A (Homo sapiens) [18]; in [19]) were 0.745 and -0.873, respectively. Besides, the z-score in assay [7] is 1.3; in [9], -1.6 (inactive); in [11] it was -0.244 (inactive); in assay [12] it was 1.47 (inactive); in [13] it was -0.321 (inactive); in assay [14], -0.625 (inactive).
